Results reported in the supplement of paper PMC13380429.
Unmarked numbers belong to inactive results.

Tested on: Vero E6 infected with SARS-CoV-2
Assay: inhibition of SARS-CoV-2 cytopathic effect; higher = more antiviral protection, active = above 15
Details: 48 h

Row | Structure (SMILES) | inhibition of SARS-CoV-2 cytopathic effect (1 nM) [%] | inhibition of SARS-CoV-2 cytopathic effect (8.33 nM) | inhibition of SARS-CoV-2 cytopathic effect (100 nM) | inhibition of SARS-CoV-2 cytopathic effect (833.33 nM) [%] | inhibition of SARS-CoV-2 cytopathic effect (10000 nM)
1 | CCCc1ncc(C[n+]2ccccc2C)c(N)n1 [amprolium] | 7.17 | 1.36% | 4.43% | -0.09 | 0.03%
2 | N#Cc1ccc(N2N=C3c4ccc(C(=O)O)cc4CC[C@@H]3[C@@H]2C2CCCC2)cc1Cl | 7.07 | 18% (active) | 18.3% (active) | 4.59 | 10.2%
3 | OCc1cc([C@@H](O)CNCCCCCCOCCOCc2c(Cl)cccc2Cl)ccc1O [vilanterol] | -1.65 | -1.28% | 0.86% | -0.19 | -2.68%
4 | Cc1cc(NC(=O)C2=C(O)c3ccccc3S(=O)(=O)N2C)no1 [isoxicam] | -3.86 | -3.12% | -4.12% | -2.59 | -0.72%
5 | O=C(Nc1ccc(-c2ccncc2)cc1)N[C@H](CO)c1ccccc1 | -3.49 | 2.37% | -1.14% | -0.94 | -7.89%
6 | CC1=NN(c2ccc(C)c(C)c2)C(=O)/C1=N\Nc1cccc(-c2cccc(C(=O)O)c2)c1O [eltrombopag] | 2.51 | 2.25% | 2.06% | 0.59 | 0.99%
7 | COc1cc(/C=C/C(=O)CC(=O)/C=C/c2ccc(O)c(OC)c2)ccc1O [curcumin] | -1.79 | -0.65% | 1.73% | 4.68 | 23.4% (active)
8 | Cc1ccnc2c1NC(=O)c1cccnc1N2C1CC1 [nevirapine] | -0.06 | 2.22% | 0.61% | 0.25 | 0.49%
9 | NC(=O)c1cccc2cn(-c3ccc([C@@H]4CCCNC4)cc3)nc12 [niraparib] | -0.28 | 0.08% | -1.61% | 3.39 | 5.55%
10 | O=C(O)CCCCN(CCc1ccccc1OCc1ccc(CCc2ccccc2)cc1)Cc1ccc(C(=O)O)cc1 [cinaciguat] | 1.27 | 2.69% | 2.55% | 2.26 | -3.15%
11 | C/C=C1/[C@H](O[C@@H]2O[C@H](CO)[C@@H](O)[C@H](O)[C@H]2O)OC=C(C(=O)OC)[C@H]1CC(=O)OCCc1ccc(O)c(O)c1 [oleuropein] | 0.9 | -0.2% | -0.09% | 0.43 | 0.52%
12 | Nc1nc(CC(=O)Nc2ccc(CCNC[C@H](O)c3ccccc3)cc2)cs1 [mirabegron] | -0.75 | -0.61% | 1.85% | -1.35 | -3.3%
13 | NCC(=O)Nc1ccc(-n2nc(C(F)(F)F)cc2-c2ccc3c(ccc4ccccc43)c2)cc1 | -0.05 | 2.22% | 2.09% | -1.2 | -3.56%
